# Measurements reported in publication PMC11062922 (Nature Chemical Biology, 2023).
# Where two headings read alike, the source gives them in different places.
# Key:
# [1] = system: AAK1; design: species or system human, MV4-11 + K-562 + COLO205 + SK-N-BE2 + OVCAR-8; settings: read-out: apparent Kd, n = 1
# [2] = target: Q6ZSR9 (human, UniProt Q6ZSR9); design: species or system MV4-11 + K-562 + COLO205 + SK-N-BE2 + OVCAR-8; settings: read-out: apparent Kd, compound concentrations: 100 nM and 1000 nM (sheet 'Samples'), n = 1
# Q6ZSR9, sequence (Q6ZSR9 whole entry, looked up): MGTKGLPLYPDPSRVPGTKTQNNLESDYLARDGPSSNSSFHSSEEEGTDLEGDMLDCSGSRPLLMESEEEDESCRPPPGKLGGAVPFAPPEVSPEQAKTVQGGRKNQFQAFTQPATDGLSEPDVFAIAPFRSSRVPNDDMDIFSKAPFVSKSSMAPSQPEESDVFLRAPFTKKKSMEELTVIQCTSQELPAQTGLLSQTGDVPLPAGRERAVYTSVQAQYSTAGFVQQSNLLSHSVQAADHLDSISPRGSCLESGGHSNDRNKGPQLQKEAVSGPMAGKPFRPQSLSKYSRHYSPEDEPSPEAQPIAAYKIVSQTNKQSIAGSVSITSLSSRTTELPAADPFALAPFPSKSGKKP
# [3] = system: CLK1; design: species or system human, MV4-11 + K-562 + COLO205 + SK-N-BE2 + OVCAR-8; settings: read-out: apparent Kd, compound concentrations: 100 nM and 1000 nM (sheet 'Samples'), n = 1
# [4] = system: CLK4; design: species or system human, MV4-11 + K-562 + COLO205 + SK-N-BE2 + OVCAR-8; settings: read-out: apparent Kd, compound concentrations: 100 nM and 1000 nM (sheet 'Samples'), n = 1
# [5] = system: CSNK2A1;CSNK2A3; design: species or system human, MV4-11 + K-562 + COLO205 + SK-N-BE2 + OVCAR-8; settings: read-out: apparent Kd, compound concentrations: 100 nM and 1000 nM (sheet 'Samples'), n = 1
# [6] = system: CSNK2A2; design: species or system human, MV4-11 + K-562 + COLO205 + SK-N-BE2 + OVCAR-8; settings: read-out: apparent Kd, compound concentrations: 100 nM and 1000 nM (sheet 'Samples'), n = 1
# [7] = system: ABL1; design: species or system human, MV4-11 + K-562 + COLO205 + SK-N-BE2 + OVCAR-8; settings: read-out: apparent Kd, compound concentrations: 100 nM and 1000 nM (sheet 'Samples'), n = 1
# [8] = system: ABL2; design: species or system human, MV4-11 + K-562 + COLO205 + SK-N-BE2 + OVCAR-8; settings: read-out: apparent Kd, compound concentrations: 100 nM and 1000 nM (sheet 'Samples'), n = 1
# [9] = system: ACVR1B; design: species or system human, MV4-11 + K-562 + COLO205 + SK-N-BE2 + OVCAR-8; settings: read-out: apparent Kd, compound concentrations: 100 nM and 1000 nM (sheet 'Samples'), n = 1
# [10] = system: BCR; design: species or system human, MV4-11 + K-562 + COLO205 + SK-N-BE2 + OVCAR-8; settings: read-out: apparent Kd, compound concentrations: 100 nM and 1000 nM (sheet 'Samples'), n = 1
# [11] = system: GAK; design: species or system human, MV4-11 + K-562 + COLO205 + SK-N-BE2 + OVCAR-8; settings: read-out: apparent Kd, compound concentrations: 100 nM and 1000 nM (sheet 'Samples'), n = 1
# [12] = system: RIPK2; design: species or system human, MV4-11 + K-562 + COLO205 + SK-N-BE2 + OVCAR-8; settings: read-out: apparent Kd, compound concentrations: 100 nM and 1000 nM (sheet 'Samples'), n = 1
# [13] = system: RIPK3; design: species or system human, MV4-11 + K-562 + COLO205 + SK-N-BE2 + OVCAR-8; settings: read-out: apparent Kd, compound concentrations: 100 nM and 1000 nM (sheet 'Samples'), n = 1
# [14] = system: RET; design: species or system human, MV4-11 + K-562 + COLO205 + SK-N-BE2 + OVCAR-8; settings: read-out: apparent Kd; compound concentrations: 100 nM and 1000 nM (sheet 'Samples'), CATDS: 4.9371716156535399E-2; n = 1
smiles,measurement,setting,value
COc1cc(Nc2nccc(N3CCC(NC(=O)c4cccc(C#N)c4)C3)n2)cc(OC)c1OC (centres unmarked) [GSK1379751A],potency estimated from few doses,"[1]; compound concentrations: 100 nM and 1000 nM (sheet 'Samples'), CATDS: 0.20949591044902",786 nM
same,potency estimated from few doses,[2]; CATDS: 0.206433255862257,810 nM
COc1ccccc1CCNC1=NC(=O)/C(=C/c2ccc3ncccc3c2)S1 [RO4503316-000],potency estimated from few doses,"[1]; compound concentrations: 100 nM and 1000 nM (sheet 'Samples'), CATDS: 8.9875957971869994E-2",1540 nM
same,potency estimated from few doses,[3]; CATDS: 0.207972147405552,120 nM
same,potency estimated from few doses,[4]; CATDS: 0.25242389415209998,86.4 nM
same,potency estimated from few doses,[5]; CATDS: 0.132518653833052,327 nM
same,potency estimated from few doses,[6]; CATDS: 0.17333569062509099,171 nM
same,potency estimated from few doses,[2]; CATDS: 9.2411068480935804E-2,1310 nM
Cn1cc(C2=C(c3cn(CCCO)c4ccccc34)C(=O)NC2=O)c2ccccc21 [RO0317377-000],potency estimated from few doses,"[1]; compound concentrations: 100 nM and 1000 nM (sheet 'Samples'), CATDS: 0.115071291343016",1300 nM
same,potency estimated from few doses,[2]; CATDS: 0.107617362332997,1540 nM
COc1cc(Nc2ccnc3cc(-c4ccncc4)ccc23)cc(OC)c1OC.Cl [GW494610A],potency estimated from few doses,[7]; CATDS: 2.4379025884203698E-2,1070 nM
same,potency estimated from few doses,[8]; CATDS: 2.97420098626874E-2,523 nM
same,potency estimated from few doses,[9]; CATDS: 6.2055393770244598E-2,76.5 nM
same,potency estimated from few doses,[10]; CATDS: 4.8840213207685099E-2,133 nM
same,potency estimated from few doses,[11]; CATDS: 0.18484170134518799,10.7 nM
same,potency estimated from few doses,[12]; CATDS: 0.24490143470797801,7.12 nM
same,potency estimated from few doses,[13]; CATDS: 2.5857205413597002E-2,848 nM
Cc1ccc(O)cc1Nc1ccnc2cc(-c3ccccn3)ccc12.Cl [GW440139A],potency estimated from few doses,[7]; CATDS: 2.9086276614824699E-2,609 nM
same,potency estimated from few doses,[8]; CATDS: 3.5730235281971501E-2,238 nM
same,potency estimated from few doses,[9]; CATDS: 0.14783179697021401,9.88 nM
same,potency estimated from few doses,[10]; CATDS: 6.7644332106689603E-2,40.7 nM
same,potency estimated from few doses,[11]; CATDS: 4.3663241287780298E-2,121 nM
same,potency estimated from few doses,[14],85.8 nM
same,potency estimated from few doses,[12]; CATDS: 3.9139887822916601E-2,171 nM
same,potency estimated from few doses,[13]; CATDS: 4.4642127518175201E-2,114 nM
O=C1N=C(NCCc2ccccn2)S/C1=C\c1ccc2ncccc2c1 [RO4508346-000],potency estimated from few doses,"[1]; compound concentrations: 100 nM and 1000 nM (sheet 'Samples'), CATDS: 8.8556384492670503E-2",711 nM
same,potency estimated from few doses,[3]; CATDS: 0.10354679729128299,485 nM
same,potency estimated from few doses,[4]; CATDS: 0.116533275678242,377 nM
same,potency estimated from few doses,[5]; CATDS: 0.14119727464160201,262 nM
same,potency estimated from few doses,[6]; CATDS: 0.15250276369697799,229 nM
same,potency estimated from few doses,[2]; CATDS: 9.3045263541922094E-2,625 nM
same,potency estimated from few doses,[12]; CATDS: 9.0933210372185796E-2,663 nM
Cl.O=C1N=C(NCc2ccccn2)S/C1=C\c1ccc2ncccc2c1 [RO4874953-001],potency estimated from few doses,"[1]; compound concentrations: 100 nM and 1000 nM (sheet 'Samples'), CATDS: 0.10575738699934099",813 nM
same,potency estimated from few doses,[3]; CATDS: 9.3934655889041305E-2,1020 nM
same,potency estimated from few doses,[4]; CATDS: 0.12673851417901799,598 nM
same,potency estimated from few doses,[5]; CATDS: 0.103683643435769,843 nM
same,potency estimated from few doses,[6]; CATDS: 0.101925374884365,870 nM
same,potency estimated from few doses,[11]; CATDS: 8.1785679571560799E-2,1370 nM
same,potency estimated from few doses,[2]; CATDS: 8.7999658255021304E-2,1160 nM
Nc1nc(-c2ccc3c(N)n[nH]c3c2)cc(N2CCCCC2)n1 [GSK2228768A],potency estimated from few doses,[1]; compound concentrations:100 nM and 1000 nM (sheet 'Samples'),749 nM
O=C1N=C(NCC(CO)c2ccccc2)S/C1=C\c1ccc2ncccc2c1 (centres unmarked) [RO4582641-000],potency estimated from few doses,"[1]; compound concentrations: 100 nM and 1000 nM (sheet 'Samples'), CATDS: 0.17753366584660099",89.4 nM
same,potency estimated from few doses,[3]; CATDS: 0.190725453373879,79.6 nM
same,potency estimated from few doses,[4]; CATDS: 7.8741262727809305E-2,590 nM
same,potency estimated from few doses,[5]; CATDS: 0.138008161076002,140 nM
same,potency estimated from few doses,[6]; CATDS: 0.126393310474474,167 nM
same,potency estimated from few doses,[2]; CATDS: 0.16856489309537501,97.6 nM
same,potency estimated from few doses,[12]; CATDS: 7.9715899202970897E-2,565 nM
O=C1N=C(NCCc2cccc(F)c2)S/C1=C\c1ccc2ncccc2c1 [RO4508344-000],potency estimated from few doses,"[1]; compound concentrations: 100 nM and 1000 nM (sheet 'Samples'), CATDS: 0.102414054055007",806 nM
same,potency estimated from few doses,[3]; CATDS: 0.18459427931802,278 nM
same,potency estimated from few doses,[4]; CATDS: 0.11348899784144,644 nM
same,potency estimated from few doses,[5]; CATDS: 0.10848766260937499,709 nM
same,potency estimated from few doses,[6]; CATDS: 0.12392603207531599,541 nM
same,potency estimated from few doses,[2]; CATDS: 9.5289389413805506E-2,958 nM
